Fold change and cell count data for 30 compounds are collected here from PubChem BioAssay.

A short description of the test: sensitizers of A549 cells to miR-34 induction, primary screen, imaging, A549 dox-inducible miR-34, nuclei and caspase counts (AID 1347080). Note: test concentration not given here. Particulars: A549 miR-34 inducible, Hoechst nuclei count, 48 h.
The mark [1] stands for this setting: stronger effect = lower value, cell number ratio, induced over uninduced.
Setting [2] is: measured here: relative caspase fold change +Dox/-Dox.
[3] abbreviates: measured here: total cells with miR-34 induction, stronger effect = lower value.
[4] abbreviates: measured here: total cells without miR-34 induction.

Several values for one entry are separate records, joined by “and”; a condition that tells them apart may be missing. Identical values can stand only once. Activity calls are given as the source filed them.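 Rule for the calls: active = compounds whose cell count with miR-34 switched on is under 0.7 times the count with it off; inactive = the rest.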

Consider `OCCC/C=C/c1ccccc1`, for which the fold change was 0.953 (inactive) under setting [1] and 1.17 under setting [2]. Further, the cell count runs as follows: under setting [3], 5920; under setting [4], 6210.
The matching figures for `CCCCCCCCCCCCCCCC(=O)OC[C@H](COP(=O)([O-])OCC[N+](C)(C)C)OC(=O)CCCCCCCC(=O)/C=C/C(=O)O`: 0.943 (inactive), 0.858, 5750 and 6100.
The matching figures for `O=C(O)CCC/C=C\C[C@@H]1C(=O)C[C@@H](O)[C@@H]1/C=C/[C@@H](O)CC1CCCCC1`: 1.22 (inactive), 0.461, 7070 and 5800.
The matching figures for `CCCCCCCC/C=C\CCCCCCCC(=O)NCCS(=O)(=O)O`: 0.992 (inactive), 0.63, 6150 and 6200.
Consider `COc1cc(C[C@H]2COC(=O)[C@@H]2Cc2ccc(O)c(OC)c2)ccc1O`, for which the fold change by setting is: under setting [1], 0.981 (inactive); under setting [2], 0.938. Also, the cell count under setting [3] amounted to 5500 and the cell count under setting [4] was 5600.
The matching figures for `COc1ccc2c(c1)c(CC(=O)Oc1ccc(-c3cc(=S)ss3)cc1)c(C)n2C(=O)c1ccc(Cl)cc1`: 0.929 (inactive), 2.02, 5100 and 5490.
`CC(C)OC(=O)CCC/C=C\C[C@@H]1[C@@H](/C=C/[C@H](O)C2Cc3ccccc3C2)[C@@H](F)C[C@@H]1O`: the fold change runs as follows: under setting [1], 0.981 (inactive); under setting [2], 2.25. Besides, the cell count runs as follows: under setting [3], 5350; under setting [4], 5450.
The matching figures for `CCCCCCCC/C=C\CCCCCCCC(=O)NCC(=O)O`: 1.05 (inactive), 0.739, 6150 and 5840.
In the case of `CCCCC/C=C\C/C=C\C/C=C\C/C=C\CCCC(=O)Oc1ccc2ccc(=O)oc2c1`, the fold change under setting [1] is 0.939 (inactive) and the fold change under setting [2] is 0.946. For the same compound, the cell count under setting [3] worked out at 5890 and the cell count under setting [4] came out at 6270.
The matching figures for `CCCCC[C@H](O)/C=C/[C@@H]1[C@@H](C/C=C\CCCC(=O)OCC(O)CO)[C@@H](O)C[C@H]1O` (stereo not given in full): 0.942 (inactive), 1.39, 5810 and 6170.
The matching figures for `CC#CCC(C)[C@H](O)/C=C/[C@@H]1[C@H]2C/C(=C\CCCC(=O)O)C[C@H]2C[C@H]1O` (stereo not given in full): 0.896 (inactive), 1.12, 5570 and 6220.
As to `CCCCC/C=C\C/C=C\C/C=C\C/C=C\CCCC(=O)O[C@H](COCCCCCCCCCCCCCCCC)COP(=O)([O-])OCC[N+](C)(C)C`, the fold change is 0.94 (inactive) and 0.936 (inactive) under setting [1]; 1.77 and 0.976 under setting [2]. Further, the cell count under setting [3] was 5550 and 5760; the cell count under setting [4] is 5910 and 6160.
For the compound `CCCCCCCCCCCCCCCCCCCCCCCC(=O)NCCS(=O)(=O)O`, the fold change runs as follows: under setting [1], 0.987 (inactive); under setting [2], 0.331. In addition, the cell count by setting is: under setting [3], 5520; under setting [4], 5600.
The matching figures for `CCCCC[C@H](O)/C=C/[C@@H]1[C@@H](C/C=C\CCCC(=O)NCCO)[C@@H](O)C[C@@H]1O`: 0.916 (inactive), 1.36, 5800 and 6330.
In the same order, the values of `NC(=NCC[C@H](N)C(=O)O)NO` are 0.915 (inactive), 0.994, 4720 and 5160.
The matching figures for `COc1ccc(/C=C/c2ccccc2F)cc1`: 0.866 (inactive), 1.67, 5810 and 6700.
For the compound `O=C(CCc1ccc(O)c(O)c1)N[C@@H](CC(=O)OCc1ccccc1)C(=O)OCc1ccccc1`, the fold change by setting is: under setting [1], 1.01 (inactive); under setting [2], 0.94. Moreover, the cell count turned out to be 6350 under setting [3] and 6270 under setting [4].
In the same order, the values of `CCCCCCCCCCCCCCCCC(=O)NCCO` are 1.04 (inactive), 0.673, 6030 and 5800.
The matching figures for `O=C(Cc1ccccc1Nc1c(Cl)cccc1Cl)Oc1ccc(-c2cc(=S)ss2)cc1`: 0.933 (inactive), 1.55, 6130 and 6570.
In the same order, the values of `CCCCC[C@](C)(O)/C=C/[C@@H]1[C@@H](C/C=C\CCCC(=O)OC)[C@@H](O)C[C@H]1O` are 0.977 (inactive), 1.61, 6340 and 6490.
On to `CCCCCCCCCCCCCC(=O)O`, for which the fold change is, setting by setting: under setting [1], 1.04 (inactive); under setting [2], 1.03. Besides, the cell count under setting [3] was determined as 6710 and the cell count under setting [4] was 6460.
Consider `Cc1nnsc1C(=O)Nc1ccc(-n2nc(C(F)(F)F)cc2C(F)(F)F)cc1`, for which the fold change by setting is: under setting [1], 1.08 (inactive); under setting [2], 1.08. Moreover, the cell count reads like this: under setting [3], 5850; under setting [4], 5430.
Consider `CCCCC[C@H](O)/C=C/[C@H]1[C@H](O)CC(=O)[C@@H]1CCCCCCCCC(=O)O`, for which the fold change under setting [1] is 0.947 (inactive) and the fold change under setting [2] was found to be 1.98. Also, the cell count runs as follows: under setting [3], 5400; under setting [4], 5700.
As for `CCCCC[C@H](O)/C=C/[C@@H]1[C@H]2C/C=C\CCCC(=O)O[C@@H]1C[C@@H]2O`, the fold change runs as follows: under setting [1], 0.912 (inactive); under setting [2], 0.907. In addition, the cell count is, setting by setting: under setting [3], 5380; under setting [4], 5900.
In the same order, the values of `CCCCCCCCCCCSCC(=O)O` are 1.05 (inactive), 1.04, 6160 and 5890.
The matching figures for `CC(C)CCOc1ccc(N)cc1`: 0.779 (inactive), 2.13, 3780 and 4850.
Turning to `O=C1OC[C@@H](Cc2cccc(O)c2)[C@@H]1Cc1cccc(O)c1`, the fold change is, setting by setting: under setting [1], 0.923 (inactive); under setting [2], 1.92. The cell count reads like this: under setting [3], 5590; under setting [4], 6060.
With `CCCCC/C=C\C/C=C\C/C=C\C/C=C\CCCC(=O)S[C@H](COCCCCCCCCCCCCCCCC)COP(=O)([O-])OCC[N+](C)(C)C`, the fold change is 1.09 (inactive) under setting [1] and 0.9 under setting [2]. Also, the cell count worked out at 5810 under setting [3] and 5360 under setting [4].
In the case of `CCCCC[C@H](O)/C=C/[C@@H]1[C@H](CCCCCCC(=O)O)[C@H](O)C[C@H]1O`, the fold change under setting [1] is 0.963 (inactive) and the fold change under setting [2] was 1.17. The cell count runs as follows: under setting [3], 6030; under setting [4], 6260.
In the same order, the values of `CCCCC[C@H](O)C/C=C1/C(=O)C[C@H](O)[C@@H]1C/C=C\CCCC(=O)O` are 0.935 (inactive), 1.09, 5280 and 5650.
